# Tests used:
# Test in all cases: DAPPL (digital affinity profiling via proximity ligation, sequencing); 10 mM Tris-HCl pH 7.5, 50 mM NaCl, 1 mM DTT, 4% glycerol, room temperature, 30 min; GST-TFs on glutathione beads, 16-mer random dsDNA library, 0.1% formaldehyde crosslink after washing; high values mean tight binding
# FEV = biological target: T1, FEV (Homo sapiens, UniProt Q99581 1-238); conditions: protein: recombinant; tags: N-terminal GST; dsDNA, one strand shown
# T1 sequence: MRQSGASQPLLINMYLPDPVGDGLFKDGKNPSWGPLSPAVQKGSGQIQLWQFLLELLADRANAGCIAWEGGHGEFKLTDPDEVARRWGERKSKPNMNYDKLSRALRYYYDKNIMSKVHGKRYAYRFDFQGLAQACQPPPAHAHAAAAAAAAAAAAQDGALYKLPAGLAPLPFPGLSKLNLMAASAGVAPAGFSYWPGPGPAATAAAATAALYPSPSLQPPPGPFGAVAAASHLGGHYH
# Method in brief: (§1)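 Human transcription factors were made in yeast as GST fusions, captured on glutathione beads and barcoded with DNA. With a tag-only sample included, the pool was incubated with 200 nmole of a random double-stranded 16-mer DNA library in Tris/NaCl/DTT/glycerol buffer at room temperature for 30 min, then crosslinked with 0.1% formaldehyde after washing, ligated by proximity, amplified and sequenced. For binding signal, each hexamer's read frequency for a factor is divided by its frequency for the tag-only sample.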
# ETV5 = ETV5 (Homo sapiens, UniProt P41161 1-510); conditions: protein: recombinant; tags: N-terminal GST; dsDNA, one strand shown
# Method in brief: as §1
# HSF1 = HSF1 (Homo sapiens, UniProt Q00613 1-529); conditions: protein: recombinant; tags: N-terminal GST; chain copies: 3; dsDNA, one strand shown
# Method in brief: as §1
# SPIC = biological target: T2, SPIC (Homo sapiens, UniProt Q8N5J4 1-248); conditions: protein: recombinant; tags: N-terminal GST; dsDNA, one strand shown
# T2 sequence: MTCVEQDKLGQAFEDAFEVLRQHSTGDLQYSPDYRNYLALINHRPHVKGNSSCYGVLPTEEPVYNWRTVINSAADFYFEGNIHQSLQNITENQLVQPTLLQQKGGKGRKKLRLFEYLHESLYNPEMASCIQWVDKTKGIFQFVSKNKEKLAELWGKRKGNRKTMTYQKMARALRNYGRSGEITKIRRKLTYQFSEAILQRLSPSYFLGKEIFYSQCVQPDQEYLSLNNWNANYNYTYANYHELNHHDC
# Method in brief: as §1
# ELF4 = ELF4 (Homo sapiens, UniProt Q99607 1-663); conditions: protein: recombinant; tags: N-terminal GST; dsDNA, one strand shown
# Method in brief: as §1
# ELK4 = biological target: T3, ELK4 (Homo sapiens, UniProt P28324-2 1-405); conditions: protein: recombinant; tags: N-terminal GST; dsDNA, one strand shown
# T3 sequence: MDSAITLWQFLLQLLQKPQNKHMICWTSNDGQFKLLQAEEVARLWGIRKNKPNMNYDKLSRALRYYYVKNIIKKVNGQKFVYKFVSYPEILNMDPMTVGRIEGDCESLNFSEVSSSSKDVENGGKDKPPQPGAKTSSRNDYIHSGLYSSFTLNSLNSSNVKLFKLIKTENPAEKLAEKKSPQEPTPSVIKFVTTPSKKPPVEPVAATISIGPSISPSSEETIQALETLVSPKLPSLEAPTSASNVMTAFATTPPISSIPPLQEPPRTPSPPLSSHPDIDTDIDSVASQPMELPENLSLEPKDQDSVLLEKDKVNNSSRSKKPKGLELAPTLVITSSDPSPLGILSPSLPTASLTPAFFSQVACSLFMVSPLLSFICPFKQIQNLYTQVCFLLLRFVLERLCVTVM
# Method in brief: as §1
# ETV2 = biological target: T4, ETV2 (Homo sapiens, UniProt O00321 1-342); conditions: protein: recombinant; tags: N-terminal GST; dsDNA, one strand shown
# T4 sequence: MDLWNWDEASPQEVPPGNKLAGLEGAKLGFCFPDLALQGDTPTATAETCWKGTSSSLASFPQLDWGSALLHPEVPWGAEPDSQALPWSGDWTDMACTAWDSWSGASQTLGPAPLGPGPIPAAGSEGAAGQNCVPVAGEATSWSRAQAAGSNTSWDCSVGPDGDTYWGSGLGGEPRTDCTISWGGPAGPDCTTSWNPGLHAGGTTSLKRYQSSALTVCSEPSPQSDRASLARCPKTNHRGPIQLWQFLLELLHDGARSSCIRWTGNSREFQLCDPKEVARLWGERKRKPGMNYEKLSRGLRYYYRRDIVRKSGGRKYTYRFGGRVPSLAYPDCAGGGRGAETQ
# Method in brief: as §1
# ELF3 = biological target: T5, ELF3 (Homo sapiens, UniProt P78545 1-371); conditions: protein: recombinant; tags: N-terminal GST; dsDNA, one strand shown
# T5 sequence: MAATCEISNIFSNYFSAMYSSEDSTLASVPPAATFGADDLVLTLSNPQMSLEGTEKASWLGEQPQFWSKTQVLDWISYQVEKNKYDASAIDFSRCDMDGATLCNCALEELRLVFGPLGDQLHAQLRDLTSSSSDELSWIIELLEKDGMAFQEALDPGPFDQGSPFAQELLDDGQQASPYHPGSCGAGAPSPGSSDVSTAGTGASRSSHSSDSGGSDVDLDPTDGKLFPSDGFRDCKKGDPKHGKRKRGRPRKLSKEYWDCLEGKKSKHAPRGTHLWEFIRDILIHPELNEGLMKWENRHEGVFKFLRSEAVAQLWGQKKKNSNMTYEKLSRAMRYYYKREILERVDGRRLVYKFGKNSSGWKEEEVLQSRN
# Method in brief: as §1
# CRX = CRX (Homo sapiens, UniProt O43186 1-299); conditions: protein: recombinant; tags: N-terminal GST; dsDNA, one strand shown
# Method in brief: as §1
# ETV1 = ETV1 (Homo sapiens, UniProt P50549 1-477); conditions: protein: recombinant; tags: N-terminal GST; dsDNA, one strand shown
# Method in brief: as §1
# ERF = biological target: T6, ERF (Homo sapiens, UniProt P50548 1-548); conditions: protein: recombinant; tags: N-terminal GST; dsDNA, one strand shown
# T6 sequence: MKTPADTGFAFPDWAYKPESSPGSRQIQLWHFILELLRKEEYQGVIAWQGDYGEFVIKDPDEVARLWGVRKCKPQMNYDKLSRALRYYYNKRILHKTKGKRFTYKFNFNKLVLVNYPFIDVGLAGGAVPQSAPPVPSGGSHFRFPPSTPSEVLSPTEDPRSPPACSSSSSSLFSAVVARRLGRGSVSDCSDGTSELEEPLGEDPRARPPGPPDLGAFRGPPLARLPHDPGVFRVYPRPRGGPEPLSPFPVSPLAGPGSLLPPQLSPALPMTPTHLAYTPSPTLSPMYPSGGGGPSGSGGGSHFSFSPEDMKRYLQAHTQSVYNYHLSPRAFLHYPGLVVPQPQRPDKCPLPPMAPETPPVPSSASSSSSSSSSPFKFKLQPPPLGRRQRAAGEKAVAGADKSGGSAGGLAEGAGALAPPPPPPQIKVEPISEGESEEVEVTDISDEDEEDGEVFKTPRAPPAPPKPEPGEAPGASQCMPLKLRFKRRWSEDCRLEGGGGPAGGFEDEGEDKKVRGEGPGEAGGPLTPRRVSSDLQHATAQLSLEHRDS
# Method in brief: as §1
# ETV3L = biological target: T7, ETV3L (Homo sapiens, UniProt Q6ZN32 1-361); conditions: protein: recombinant; tags: N-terminal GST; dsDNA, one strand shown
# T7 sequence: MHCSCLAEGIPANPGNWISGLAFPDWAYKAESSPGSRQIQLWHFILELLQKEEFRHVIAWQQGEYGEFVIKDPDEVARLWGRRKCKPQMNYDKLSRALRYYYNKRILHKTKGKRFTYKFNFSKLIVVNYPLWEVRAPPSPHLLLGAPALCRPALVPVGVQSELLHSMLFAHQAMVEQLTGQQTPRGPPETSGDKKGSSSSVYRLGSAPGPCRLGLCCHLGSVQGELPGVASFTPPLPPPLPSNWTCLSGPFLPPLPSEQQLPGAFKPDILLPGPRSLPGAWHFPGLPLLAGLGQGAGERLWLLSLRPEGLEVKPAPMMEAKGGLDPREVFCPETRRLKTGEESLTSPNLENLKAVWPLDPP
# Method in brief: as §1
# ETS2 = biological target: T8, ETS2 (Homo sapiens, UniProt P15036 1-469); conditions: protein: recombinant; tags: N-terminal GST; dsDNA, one strand shown
# T8 sequence: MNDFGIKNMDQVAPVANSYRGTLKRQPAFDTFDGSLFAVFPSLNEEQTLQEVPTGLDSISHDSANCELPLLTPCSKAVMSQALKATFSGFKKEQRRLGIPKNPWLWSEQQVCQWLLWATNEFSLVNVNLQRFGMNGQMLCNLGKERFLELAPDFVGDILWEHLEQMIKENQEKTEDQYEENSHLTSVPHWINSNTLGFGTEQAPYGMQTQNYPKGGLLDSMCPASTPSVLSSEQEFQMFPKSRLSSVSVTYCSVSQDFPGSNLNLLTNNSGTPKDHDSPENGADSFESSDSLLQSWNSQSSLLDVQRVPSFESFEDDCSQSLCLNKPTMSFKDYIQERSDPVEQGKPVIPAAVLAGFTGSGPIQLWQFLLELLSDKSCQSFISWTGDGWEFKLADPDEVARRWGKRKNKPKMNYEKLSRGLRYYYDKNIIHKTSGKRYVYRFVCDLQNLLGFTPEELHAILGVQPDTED
# Method in brief: as §1
# SPDEF = biological target: T9, SPDEF (Homo sapiens, UniProt O95238 1-335); conditions: protein: recombinant; tags: N-terminal GST; dsDNA, one strand shown
# T9 sequence: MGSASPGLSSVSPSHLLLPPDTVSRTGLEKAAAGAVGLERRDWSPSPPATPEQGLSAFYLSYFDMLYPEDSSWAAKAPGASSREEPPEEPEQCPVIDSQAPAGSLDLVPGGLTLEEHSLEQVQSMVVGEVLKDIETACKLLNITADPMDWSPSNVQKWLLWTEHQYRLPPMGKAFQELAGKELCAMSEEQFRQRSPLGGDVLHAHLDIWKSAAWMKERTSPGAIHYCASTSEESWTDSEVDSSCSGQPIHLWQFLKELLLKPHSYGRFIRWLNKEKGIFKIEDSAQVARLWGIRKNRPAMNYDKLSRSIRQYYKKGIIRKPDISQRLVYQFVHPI
# Method in brief: as §1
# ETV7 = biological target: T10, ETV7 (Homo sapiens, UniProt Q9Y603 1-341); conditions: protein: recombinant; tags: N-terminal GST; dsDNA, one strand shown
# T10 sequence: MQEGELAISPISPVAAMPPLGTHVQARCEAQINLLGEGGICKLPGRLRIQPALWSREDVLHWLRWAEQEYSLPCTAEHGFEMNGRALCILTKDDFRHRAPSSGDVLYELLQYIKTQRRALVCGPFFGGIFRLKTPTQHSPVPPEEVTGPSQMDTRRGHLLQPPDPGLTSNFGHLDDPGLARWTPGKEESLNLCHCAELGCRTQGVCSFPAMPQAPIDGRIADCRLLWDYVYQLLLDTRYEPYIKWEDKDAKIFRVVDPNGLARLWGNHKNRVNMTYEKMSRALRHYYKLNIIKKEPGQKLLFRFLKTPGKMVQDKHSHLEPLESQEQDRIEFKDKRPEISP
# Method in brief: as §1
# ELF5 = biological target: T11, ELF5 (Homo sapiens, UniProt Q9UKW6-2 1-255); conditions: protein: recombinant; tags: N-terminal GST; dsDNA, one strand shown
# T11 sequence: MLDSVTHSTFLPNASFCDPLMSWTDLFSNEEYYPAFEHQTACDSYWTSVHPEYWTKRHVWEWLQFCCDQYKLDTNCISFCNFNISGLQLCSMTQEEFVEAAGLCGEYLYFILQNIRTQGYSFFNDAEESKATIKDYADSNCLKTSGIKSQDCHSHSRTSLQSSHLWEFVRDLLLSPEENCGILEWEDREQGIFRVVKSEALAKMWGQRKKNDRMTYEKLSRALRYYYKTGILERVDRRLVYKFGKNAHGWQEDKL
# Method in brief: as §1
# ETV3 = biological target: T12, ETV3 (Homo sapiens, UniProt P41162-2 1-143); conditions: protein: recombinant; tags: N-terminal GST; dsDNA, one strand shown
# T12 sequence: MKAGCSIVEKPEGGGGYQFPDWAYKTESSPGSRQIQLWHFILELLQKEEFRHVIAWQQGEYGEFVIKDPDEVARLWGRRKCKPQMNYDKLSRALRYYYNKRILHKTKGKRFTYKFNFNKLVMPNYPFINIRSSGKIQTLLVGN
# Method in brief: as §1
# ETV6 = ETV6 (Homo sapiens, UniProt P41212 1-452); conditions: protein: recombinant; tags: N-terminal GST; dsDNA, one strand shown
# Method in brief: as §1
# Sequence of ETV1 (P50549 whole entry): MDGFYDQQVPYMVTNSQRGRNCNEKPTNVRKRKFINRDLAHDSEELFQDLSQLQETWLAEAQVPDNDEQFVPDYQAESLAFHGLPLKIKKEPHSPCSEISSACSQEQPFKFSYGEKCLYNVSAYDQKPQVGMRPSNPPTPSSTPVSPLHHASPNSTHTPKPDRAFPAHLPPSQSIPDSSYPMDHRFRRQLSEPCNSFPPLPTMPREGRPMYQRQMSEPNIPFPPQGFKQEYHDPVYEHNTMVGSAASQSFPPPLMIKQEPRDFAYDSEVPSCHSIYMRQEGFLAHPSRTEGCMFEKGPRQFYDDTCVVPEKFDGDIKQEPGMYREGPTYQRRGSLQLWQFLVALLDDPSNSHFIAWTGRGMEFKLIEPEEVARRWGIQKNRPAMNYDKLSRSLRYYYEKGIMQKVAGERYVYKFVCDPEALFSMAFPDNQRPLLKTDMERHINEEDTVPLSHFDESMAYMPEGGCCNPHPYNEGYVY
# Sequence of ETV5 (P41161 whole entry): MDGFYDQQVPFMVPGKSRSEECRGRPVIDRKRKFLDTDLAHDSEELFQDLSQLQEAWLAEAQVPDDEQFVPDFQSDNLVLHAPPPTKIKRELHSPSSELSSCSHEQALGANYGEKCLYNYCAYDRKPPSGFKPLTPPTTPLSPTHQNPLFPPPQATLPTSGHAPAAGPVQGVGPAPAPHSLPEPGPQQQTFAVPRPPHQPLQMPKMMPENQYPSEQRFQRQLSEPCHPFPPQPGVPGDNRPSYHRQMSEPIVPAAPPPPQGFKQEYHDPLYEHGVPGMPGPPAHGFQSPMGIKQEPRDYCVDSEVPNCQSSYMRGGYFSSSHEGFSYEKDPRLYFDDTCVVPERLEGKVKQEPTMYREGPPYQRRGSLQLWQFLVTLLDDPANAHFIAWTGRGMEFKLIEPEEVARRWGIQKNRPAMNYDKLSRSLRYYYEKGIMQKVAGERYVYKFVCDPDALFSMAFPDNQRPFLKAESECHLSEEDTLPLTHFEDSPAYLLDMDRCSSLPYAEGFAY
# Sequence of CRX (O43186 whole entry): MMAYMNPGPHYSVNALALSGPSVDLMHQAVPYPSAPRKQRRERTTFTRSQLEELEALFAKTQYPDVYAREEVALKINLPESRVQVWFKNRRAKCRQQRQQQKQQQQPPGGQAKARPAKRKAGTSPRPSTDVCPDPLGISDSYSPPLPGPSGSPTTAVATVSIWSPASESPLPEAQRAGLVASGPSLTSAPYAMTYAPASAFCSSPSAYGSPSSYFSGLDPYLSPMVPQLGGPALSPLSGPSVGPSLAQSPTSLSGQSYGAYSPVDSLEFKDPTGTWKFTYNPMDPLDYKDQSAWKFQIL
# Sequence of ETV6 (P41212 whole entry): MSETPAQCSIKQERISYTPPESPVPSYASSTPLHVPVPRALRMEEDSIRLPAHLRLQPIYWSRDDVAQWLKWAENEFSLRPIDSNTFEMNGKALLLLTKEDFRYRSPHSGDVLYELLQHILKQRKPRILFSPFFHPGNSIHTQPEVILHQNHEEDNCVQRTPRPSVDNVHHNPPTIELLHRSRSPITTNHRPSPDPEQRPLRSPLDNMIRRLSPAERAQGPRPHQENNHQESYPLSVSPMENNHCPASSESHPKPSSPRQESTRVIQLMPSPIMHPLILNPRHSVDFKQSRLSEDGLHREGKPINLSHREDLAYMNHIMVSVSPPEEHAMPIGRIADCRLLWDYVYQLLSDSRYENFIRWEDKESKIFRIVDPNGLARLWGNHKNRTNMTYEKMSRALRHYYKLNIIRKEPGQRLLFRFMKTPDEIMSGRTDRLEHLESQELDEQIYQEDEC
# Sequence of ELF4 (Q99607 whole entry): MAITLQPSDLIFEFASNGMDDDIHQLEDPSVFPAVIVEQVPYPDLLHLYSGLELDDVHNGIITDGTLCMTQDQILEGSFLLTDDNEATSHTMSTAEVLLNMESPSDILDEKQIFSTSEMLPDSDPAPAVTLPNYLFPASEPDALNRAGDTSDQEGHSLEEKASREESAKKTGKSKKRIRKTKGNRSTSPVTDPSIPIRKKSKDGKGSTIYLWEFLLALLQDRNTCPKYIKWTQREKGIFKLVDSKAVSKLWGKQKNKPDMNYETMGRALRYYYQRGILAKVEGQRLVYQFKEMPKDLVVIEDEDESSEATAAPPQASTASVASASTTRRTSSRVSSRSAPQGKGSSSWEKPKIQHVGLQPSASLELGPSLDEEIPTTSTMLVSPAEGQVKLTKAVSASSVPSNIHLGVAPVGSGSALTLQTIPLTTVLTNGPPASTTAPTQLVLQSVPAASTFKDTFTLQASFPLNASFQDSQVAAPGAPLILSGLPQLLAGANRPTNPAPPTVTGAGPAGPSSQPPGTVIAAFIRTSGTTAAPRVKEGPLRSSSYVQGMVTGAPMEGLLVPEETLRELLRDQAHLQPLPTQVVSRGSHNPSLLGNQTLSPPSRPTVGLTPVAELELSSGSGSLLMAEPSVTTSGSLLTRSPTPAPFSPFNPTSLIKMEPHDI
# Sequence of HSF1 (Q00613 whole entry): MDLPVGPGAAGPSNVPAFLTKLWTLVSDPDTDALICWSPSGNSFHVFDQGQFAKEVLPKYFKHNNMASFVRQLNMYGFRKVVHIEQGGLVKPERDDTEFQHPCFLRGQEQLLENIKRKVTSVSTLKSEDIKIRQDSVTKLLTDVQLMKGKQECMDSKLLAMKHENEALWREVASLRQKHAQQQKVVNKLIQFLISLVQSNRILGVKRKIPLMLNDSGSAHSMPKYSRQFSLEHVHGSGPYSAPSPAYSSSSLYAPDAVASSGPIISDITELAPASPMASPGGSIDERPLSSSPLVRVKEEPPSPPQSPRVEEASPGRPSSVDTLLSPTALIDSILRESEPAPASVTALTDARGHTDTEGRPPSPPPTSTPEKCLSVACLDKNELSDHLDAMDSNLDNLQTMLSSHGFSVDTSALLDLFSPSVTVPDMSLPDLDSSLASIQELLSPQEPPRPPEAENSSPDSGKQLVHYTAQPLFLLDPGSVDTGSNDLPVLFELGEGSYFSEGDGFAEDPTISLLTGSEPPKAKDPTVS
sequence,measurement,setting,value
TACTAC,binding signal,FEV,"1.35 fold enrichment (6-mer frequency, TF over GST control)"
same,binding signal,ETV5,"1.33 fold enrichment (6-mer frequency, TF over GST control)"
same,binding signal,HSF1,"1.17 fold enrichment (6-mer frequency, TF over GST control)"
same,binding signal,SPIC,"1.26 fold enrichment (6-mer frequency, TF over GST control)"
same,binding signal,ELF4,"1.36 fold enrichment (6-mer frequency, TF over GST control)"
same,binding signal,ELK4,"1.19 fold enrichment (6-mer frequency, TF over GST control)"
same,binding signal,ETV2,"1.38 fold enrichment (6-mer frequency, TF over GST control)"
same,binding signal,ELF3,"1.08 fold enrichment (6-mer frequency, TF over GST control)"
same,binding signal,CRX,"1.13 fold enrichment (6-mer frequency, TF over GST control)"
same,binding signal,ETV1,"1.24 fold enrichment (6-mer frequency, TF over GST control)"
same,binding signal,ERF,"1.3 fold enrichment (6-mer frequency, TF over GST control)"
same,binding signal,ETV3L,"1.41 fold enrichment (6-mer frequency, TF over GST control)"
same,binding signal,ETS2,"1.34 fold enrichment (6-mer frequency, TF over GST control)"
same,binding signal,SPDEF,"1.34 fold enrichment (6-mer frequency, TF over GST control)"
same,binding signal,ETV7,"1.47 fold enrichment (6-mer frequency, TF over GST control)"
same,binding signal,ELF5,"1.36 fold enrichment (6-mer frequency, TF over GST control)"
same,binding signal,ETV3,"1.29 fold enrichment (6-mer frequency, TF over GST control)"
same,binding signal,ETV6,"1.38 fold enrichment (6-mer frequency, TF over GST control)"

# From paper PMC7862700, “An all-to-all approach to the identification of sequence-specific readers for epigenetic DNA modifications on cytosine”
